The list is not random: actives were taken first. Their share in the collection is about 3.8%.
GCN5L2 inh – GCN5L2 (KAT2A) acetyltransferase inhibition; Q92830; GCN5L2 HAT assay, ThioGlo1 CoA-SH fluorescence; Potency, µM (highest dose often 58.9 µM), for the others: top-dose activity change, negative = inhibition, usual class: inhibitors; 0.21% of 390,000 active; AID 504327
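Titration-based screen in which CoA formation is detected via maleimide probe ThioGlo1 (50uM) turning fluorescent on thiol reaction; substrates H3(1-25) 75uM and acetyl-CoA 70uM, GCN5L2 20nM, 20 min incubation at room temperature.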
rTrxR1 inhibitor – blocks rat thioredoxin reductase 1; O89049; recombinant rTrxR1, NADPH fluorescence consumption, selenite substrate; Potency, µM (highest dose often 114 µM), inactives show at the top dose activity change, negative = inhibition, hits mostly inhibitors; 1% of 390,000 active; AID 588453; also: nearly all actives have a fitted effect of over 65% in size
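Rat TrxR1 (90 nM in the dispensed reagent) was pre-reduced with 400 uM NADPH for 5 min at room temperature, then incubated with compound for 15 min. After 400 uM selenite was added, NADPH fluorescence (Ex 340/Em 450 nm) was followed for 8 min.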
TrxR1 substrate – rat thioredoxin reductase 1 substrate activity | O89049 | purified TrxR1 substrate turnover, NADPH consumption readout | Potency, µM (top dose mostly 114 µM), without a hit: top-dose activity change, negative = substrate turnover | 0.01% of 390,000 active | AID 588456; also: nearly all actives have a fitted effect of over 50% in size
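Rat TrxR1, dispensed at 90 nM, was prereduced with 400 uM NADPH (final) for 5 min at ~22 deg C, then incubated with compound 15 min before 400 uM selenite. A first-read NADPH fluorescence drop versus no-compound background flagged substrates.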
VDR inh – inhibitors of human vitamin D receptor | P11473 | VDR-SRC2-3 peptide fluorescence polarization, 2 h | Potency, µM, for inactives: max response, negative = inhibition, usual class: inhibitors | 0.93% of 400,000 active | AID 504847
Target sequence (P11473 whole entry, looked up): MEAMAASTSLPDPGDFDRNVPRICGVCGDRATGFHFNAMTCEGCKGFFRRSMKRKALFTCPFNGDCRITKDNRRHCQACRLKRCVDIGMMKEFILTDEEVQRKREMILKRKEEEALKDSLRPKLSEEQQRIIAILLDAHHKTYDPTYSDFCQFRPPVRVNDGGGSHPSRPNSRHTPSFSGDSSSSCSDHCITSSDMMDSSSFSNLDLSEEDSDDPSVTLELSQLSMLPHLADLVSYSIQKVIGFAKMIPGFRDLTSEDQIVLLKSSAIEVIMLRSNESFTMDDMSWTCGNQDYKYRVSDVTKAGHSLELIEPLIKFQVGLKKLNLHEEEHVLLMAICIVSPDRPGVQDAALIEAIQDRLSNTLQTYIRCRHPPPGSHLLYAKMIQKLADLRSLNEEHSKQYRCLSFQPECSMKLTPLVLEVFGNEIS
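Measured by FP: displacement of SRC2-3 coactivator peptide from VDR by library compounds, following a two-hour ambient incubation.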
Sfp PPTase inh – inhibitors of Bacillus subtilis Sfp phosphopantetheinyl transferase; Q9F4F7; Biochemical Sfp PPTase activity, qHTS; Potency, µM, for the others: largest response in the series, negative = inhibition, hits mostly inhibitors; 3.5% of 310,000 active; AID 1490;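 also: the enzyme is Sfp with the accession as filed and its product quenches rhodamine fluorescence; 0% = enzyme reaction without inhibitor and -100% = no enzyme wells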
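Reaction rates are the 30-min fluorescence difference (ex 525, em 598 nm) in wells containing 15 nM Sfp, 5 uM rhodamine-CoA and 12.5 uM BHQ-2-YbbR at pH 7.6 with 10 mM MgCl2.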
GLS inh – glutaminase GLS (human) inhibition | 0.21% of 410,000 active | O94925 | Potency, µM (series often up to 45.5 µM), for inactives: top-dose activity change, negative = inhibition, hits mostly inhibitors | AID 624170 | GLS enzymatic activity, qHTS titration
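hKGA in 45 mM KH2PO4 (pH 8.2), 0.02% Tween-20 with compound, then 1mM L-Glutamine (stock as added) plus glutamate oxidase/HRP/Amplex red coupling mix. Fluorescence read initially and after 30 min at RT; signal change reflects glutamate formation.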
An asterisk follows results filed as active; ? = inconclusive; . = not tested or not shown; [ ] = remark or other dose. Calls follow the shape of the dose curve; as a rule, active = well fitted curve in the direction sought with a large enough effect; inconclusive = small, poorly fitted or top-dose-only effect, or another doubt; inactive = no such curve, though single readings can be large; an effect the other way counts as inactive or inconclusive. Unless noted, % is scaled to controls: 0 for no effect and ±100 for the full control effect; potency is read from the fitted curve at half-maximal effect.

SMILES	GCN5L2 inh	rTrxR1 inhibitor	TrxR1 substrate	VDR inh	Sfp PPTase inh	GLS inh
Nc1ccc(OC(=O)Nc2ccc(O)cc2)cc1	-6%	5%[57.1 µM]	11%[57.1 µM]	-3%	-12%	14µM*
COc1cccc(NC(=O)CN2CCN(C(=O)c3ccco3)CC2)c1	0%	71µM*	9%	4%	3%	-1%
COc1ccc(NC(=O)CN(C)CC(=O)NCCc2ccc(F)cc2)cc1	-18%	-1%	-9%	-5%	.	5%
O=c1c(C(c2ccc(F)cc2)c2c(O)nc3n(c2=O)CCCS3)c(O)nc2n1CCCS2	-3%	14µM*	-4%	-25%	3%	17%
Cc1cccc(NC(=S)Nc2cccc(C(F)(F)F)c2)n1	-1%	?	-3%	-12%	-7%	2%
O=C(NCCc1ccccc1)Nc1nnc([C@H]2C[C@H](O)[C@@H](CO)O2)s1	.	.	.	.	.	4%
O=C(Oc1ccc(C(=S)N2CCOCC2)cc1Cl)c1ccccc1F	-18%	38%[2.29 µM]	9%[2.29 µM]	-29%	56µM*	3%
COC(=O)c1ccccc1N/C=C1\CCc2c(c(C)nn2-c2ccccn2)C1=O	-9%	-9%	-3%	12%	45µM*	16%
CCOC(=O)/C(=C/c1ccc(OC(=O)c2ccncc2)cc1)C(C)=O	-12%	6.3µM*	14%[57.1 µM]	?	-66%	0%
O=C1C(=Cc2ccncc2)CCCc2ccccc21	.	.	.	.	.	8%
Cc1ccc(NC(=O)CC(=O)Nc2ccc(C)cc2C)c(C)c1	0%	2%[57.1 µM]	0%	2%	2%	-4%
CCOC(=O)c1c(NC(=O)CSc2nccn2C)sc(C(=O)NC)c1C	-3%	-4%[57.1 µM]	-3%[57.1 µM]	-11%	.	0%
O=C(CCCCCn1c(=O)[nH]c2ccccc2c1=O)NCc1ccccc1	-6%	9%[57.1 µM]	-3%[57.1 µM]	-2%	.	8.9µM*
c1ccc(-c2nc(N3CCCC3)nc3ccccc23)cc1	-10%	26%	13%	-11%	40µM*	-9%
CCN1CCN(CCCNC(=O)CN2C(=O)c3cccnc3Oc3ccc(Cl)cc32)CC1	-4%	27%	4%	-2%	7%	6%
CC(C)c1ccc(C(=O)CSc2ncn[nH]2)cc1	?	-24%	10%	79µM*	56µM*	-2%
O=C(NNc1cccc(Cl)n1)Nc1ccccc1	-2%	2%	-1%	-22%	-13%	-7%
O=C(COC(=O)c1ccc([N+](=O)[O-])cc1)NC1CCCC1	-2%	16%	-2%	-4%	6%	11%
CCOC(=O)[C@]1(C(NC(=O)OC)c2cccc(C)c2)CCCC1=O (stereo partly drawn)	.	.	.	.	-4%	.
O=C(CCl)N(c1ccccc1)C1CCCCC1	-5%	3.2µM*	14%[57.1 µM]	-11%	6%	3%
Cc1cc(Br)ccc1NC(=O)CN(C)C(=O)CNC(=O)Cc1ccccc1	-4%	-3%	-14%	-3%	.	21%
Cc1ccc2[nH]c(=O)c(CN(Cc3nnnn3C3CCCC3)C3CCCCC3)cc2c1	-4%	2%	-6%	3%	-11%	-2%
O=C(O)CCn1cc(/C=C\C(=O)c2ccc(Cl)cc2)c(-c2cccc(Br)c2)n1	33%	?	-11%	50µM*	3%	?
Cc1nn2c3ccccc3n(Cc3ccccc3)c2nc1=O	-11%	-4%[57.1 µM]	21%	1%	13%	0%
OCC(O)CN1CCCC1 (stereo not drawn)	-3%	13%[11.4 µM]	8%[57.1 µM]	4%	9%	5%
CC(=O)N(C1=C(N)C(=O)c2ccccc2C1=O)C(C)C	-2%	79µM*	3%	4%	?	4%

Screens from PubChem BioAssay.
